Twelve molecules from PubChem BioAssay (NCATS) can be followed below.

SMILES strings stand for the structures. “And” between values parts separate entries of the source, which are not always exact repeats. Equal entries are not always repeated. Records with an inconclusive call do not appear. The source made the active and inactive calls. Unless noted, calls come from the whole dose curve; as a rule, active = well fitted curve in the direction sought with a large enough effect; inconclusive = small, poorly fitted or top-dose-only effect, or another doubt; inactive = no such curve, though single readings can be large; an effect the other way counts as inactive or inconclusive.

For assay [1], the target named is Mitogen-activated protein kinase 10 (Mus musculus) (UniProt Q61831). Nature of the assay: JNK3 AlphaScreen Assay (AID 530; active = well fitted curve in either direction with a large enough effect, not every such curve was filed as active;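 note: kinase came from lysate of stimulated human HepG2 cells; signal reports phosphorylation of biotinylated GST-cJun 1-79 at Ser73 with 10 µM ATP; % is set by controls: 0 for no effect and ±100 for the full control effect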). The procedure, abridged:
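qHTS titrations with 15 min compound pre-incubation before adding ATP (10 uM final). Read-out: AlphaScreen of Ser73-phosphorylated biotin-GST-cJun using HepG2 lysate JNK3 activated by IL-1β and TNFα.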

Assay [2] can be described thus: Cell Viability - LYMP1-002 - Assay at 16 hr (AID 948). Note: potency is the fitted concentration of half-maximal effect. The procedure, abridged:
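ATP luminescence (CellTiter-Glo) was measured after 16 hr compound exposure at 37 C of 2500 lymphoblastoid LYMP1-002 cells per well. Concentration-response curves were fitted with the Hill equation to give AC50.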

The nature of assay [3]: Cell Viability - LYMP2-005 (AID 967). Note: potency is the fitted concentration of half-maximal effect. The procedure, abridged: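 LYMP2-005 human lymphoblastoid cells (2500/well) were treated with compounds for 24 h at 37 C. Intracellular ATP was then measured by CellTiter-Glo luminescence after 30 min at room temperature. AC50 values came from Hill-equation fits of qHTS concentration-response data.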
The nature of assay [4]: Cell Viability - LYMP2-013 (AID 970). Note: nearly all actives have a fitted effect of over 55% in size. Note: potency is the fitted concentration of half-maximal effect. The procedure, abridged:
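Cytotoxicity is scored as a concentration-dependent drop in intracellular ATP in human lymphoblastoid cells after 24 hr compound exposure at 37 C. ATP is quantified by luciferase luminescence, and AC50 values come from Hill-equation modeling.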

Assay [5] in a line: Cell Viability - LYMP2-007 (AID 979).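 Note: cells exposed to compound for 24 h before reading; nearly all actives have a fitted effect of over 60% in size.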 Note: potency is the fitted concentration of half-maximal effect. The procedure, abridged:
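Cells are seeded at 2500 per well and rested 5 hr. Compounds are then added over a concentration series for 24 hr at 37 C. CellTiter-Glo is added for 30 min at room temperature before luminescence reading.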

Assay [6] is described as follows: Cell Viability - LYMP2-012 (AID 982).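 Note: cellular ATP by luciferase luminescence where a drop means cytotoxicity; cells exposed to compound for one day before reading; nearly all actives have a fitted effect of over 55% in size.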 Note: potency is the fitted concentration of half-maximal effect.
The nature of assay [7]: Cell Viability - LYMP2-020 (AID 986). Note: nearly all actives have a fitted effect of over 55% in size. Note: potency is the fitted concentration of half-maximal effect. In a few lines:
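Seed 2500 cells per well and incubate 5 hr at 37 C. Add compounds at a concentration series and incubate 24 hr at 37 C. Add CellTiter-Glo, wait 30 min at RT, read luminescence, and fit a Hill curve for AC50.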

The nature of assay [8]: Cell Viability - LYMP1-002 - Assay at 40 hr (AID 994). Note: nearly all actives have a fitted effect of over 60% in size. Note: potency is the fitted concentration of half-maximal effect. In a few lines: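 Cells are plated at 2500 per well and rested 5 hr at 37 C. Compounds are added and incubated 40 hr at 37 C. CellTiter-Glo reagent is added for 30 min at room temperature before luminescence is read.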
Assay [9] in a line: qHTS assay for cell viability of HEK293 cells (AID 743288). Note: nearly all actives have a fitted effect of over 50% in size. Note: potency is the fitted concentration of half-maximal effect. The note with it: ATP luminescence (CellTiter-Glo), 18 h; max response: stronger effect = lower value. In a few lines:
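Readout is luciferase-coupled ATP content (CellTiter-Glo luminescence, 30 min room temperature) as a measure of metabolically competent cells. Parental HEK293 cells were plated 5 h or more before compound addition, then treated 18 h at 37 C.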

Assay [10] is described as follows: MultiTox-Fluor Cytotoxicity Assay - LYMP1-002 - Live Cells (AID 955).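 Note: cells exposed to compound for 16 hours; % is set by controls: 0 for no effect and ±100 for the full control effect.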 In a few lines: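 Cells were seeded at 2500 per well and incubated 5 hr. Compounds were then added for 16 hr at 37 C, followed by MultiTox-Fluor reagent for 60 min at room temperature and fluorescence reading of viable-cell protease signal.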
Assay [11] is described as follows: Cell Viability - LYMP2-006 (AID 978). Note: % is set by controls: 0 for no effect and ±100 for the full control effect; nearly all actives have a fitted effect of over 60% in size. In a few lines: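 Potency values are Hill-fit AC50s for decreases in intracellular ATP (CellTiter-Glo luminescence). LYMP2-006 lymphoblastoid cells, 2500 per well, were exposed to compound in complete culture medium for 24 hr at 37 C.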
Assay [12] has as its target Estrogen receptor (Homo sapiens) (UniProt P03372). Nature of the assay: qHTS assay for small molecule antagonists of estrogen receptor alpha signaling (AID 588513; active = well fitted curve in the direction sought with a large enough effect in the signal ratio, with a control signal flat, not every such curve was filed as active; the % refers to the signal ratio; note: % is set by controls: 0 for no effect and ±100 for the full control effect). The procedure, abridged:
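Antagonist mode: inhibition of 0.5 nM 17-beta-estradiol-driven beta-lactamase reporter in HEK 293 ER-alpha-UAS-bla cells, 18 h at 37C, CCF4 readout after 2 h at RT. Normalised to estradiol and DMSO; titration fitted to Hill.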
A general note: In qHTS, concentration-response curves come from the screen itself.

For assay [13] the target is unchanged. Nature of the assay: qHTS assay for small molecule agonists of estrogen receptor alpha signaling (AID 588514; calls by dose curve;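 note: 0% = vehicle only and 100% = reference agonist; nearly all actives have a fitted effect of over 70% in size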). In a few lines: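 Efficacy is expressed against 20 nM 17-beta-estradiol (100%) and DMSO basal (0%); EC50 from Hill equation. Assay: beta-lactamase reporter in ER-alpha-UAS-bla HEK 293 cells, 18 h compound incubation, CCF4 detection.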
In assay [14] the target is Glucocorticoid receptor (Homo sapiens) (UniProt P04150). Nature of the assay: qHTS assay for small molecule antagonists of glucocorticoid receptor signaling (AID 588533; active = well fitted inhibition curve with a large enough effect in the signal ratio, with a control signal flat, not every such curve was filed as active; the % refers to the signal ratio;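 note: cells stimulated with 2 nM dexamethasone as agonist; % is set by controls: 0 for no effect and ±100 for the full control effect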). The procedure, abridged:
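Antagonist-mode qHTS: compound titrations added to GRE-bla HeLa cells, then dexamethasone 2 nM final; 18 h, 37 C. CCF4 FRET fluorescence normalized to dexamethasone and DMSO; IC50 from Hill fit.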

Assay [15] is described as follows: qHTS assay for small molecule antagonists of peroxisome proliferator-activated receptor delta signaling (AID 588535; active = well fitted inhibition curve with a large enough effect in the signal ratio, with a control signal flat, not every such curve was filed as active; the % refers to the signal ratio;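 for max response: cells co-treated with a PPAR-delta agonist as stimulator during compound exposure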). The note with it: HEK293T PPARd-UAS-bla, beta-lactamase FRET ratio, 18 h; 460 nm channel. The procedure, abridged:
(§1)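 Titrations were run on PPAR-delta-UAS-bla HEK293T cells in charcoal/dextran-stripped serum, incubated 18 h at 37 C. CCF4 fluorescence (460/530 nm) after 2 h RT; Hill equation yields IC50 and maximal response.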

Assay [16] concerns the target Peroxisome proliferator-activated receptor delta (Homo sapiens) (UniProt Q03181). The assay is described as above. In a few lines: as §1
For assay [17], the target named is Peroxisome proliferator-activated receptor gamma (Homo sapiens) (UniProt P37231). Nature of the assay: qHTS assay for small molecule agonists of peroxisome proliferator-activated receptor gamma signaling (AID 588536; active = well fitted curve in the direction sought with a large enough effect in the signal ratio, with a control signal flat, not every such curve was filed as active; the % refers to the signal ratio;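 note: 0% = DMSO basal wells and 100% = rosiglitazone at 2 µM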). In a few lines: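 Cells were plated and held 6–6.5 h at 37 C, then compounds were added as a titration series. After a further 16 h, CCF4 dye was loaded for 2 h at room temperature and emission at 460/530 nm recorded.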
Sequence of Peroxisome proliferator-activated receptor gamma (Homo sapiens) (P37231 whole entry, looked up): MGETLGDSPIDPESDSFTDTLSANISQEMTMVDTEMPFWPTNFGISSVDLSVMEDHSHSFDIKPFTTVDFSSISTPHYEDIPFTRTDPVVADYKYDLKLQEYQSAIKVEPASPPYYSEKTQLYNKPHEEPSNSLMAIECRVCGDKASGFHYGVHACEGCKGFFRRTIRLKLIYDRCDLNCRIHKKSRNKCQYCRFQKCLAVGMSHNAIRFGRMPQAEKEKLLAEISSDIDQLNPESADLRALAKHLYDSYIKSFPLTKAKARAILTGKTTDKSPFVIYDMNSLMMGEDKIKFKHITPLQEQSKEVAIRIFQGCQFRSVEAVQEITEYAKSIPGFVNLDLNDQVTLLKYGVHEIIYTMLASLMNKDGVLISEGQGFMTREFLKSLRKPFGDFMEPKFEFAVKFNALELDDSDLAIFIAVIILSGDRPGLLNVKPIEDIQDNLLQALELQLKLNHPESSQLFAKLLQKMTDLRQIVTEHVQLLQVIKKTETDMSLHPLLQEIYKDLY

The target is the same in assay [18]. Nature of the assay: qHTS assay for small molecule antagonists of peroxisome proliferator-activated receptor gamma signaling (AID 588537; active = well fitted inhibition curve with a large enough effect in the signal ratio, with a control signal flat, not every such curve was filed as active; the % refers to the signal ratio;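 note: reporter cells co-stimulated with 50 nM rosiglitazone agonist during compound treatment; % of control where 0% means no effect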). In a few lines:
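Antagonist-mode β-lactamase reporter screen run as a titration series. HEK293 PPARγ-UAS-bla cells are stimulated with rosiglitazone (50 nM final) for 16 h, then CCF4 is read at 460/530 nm. Data are scaled between DMSO and rosiglitazone and fitted to the Hill equation.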

Assay [19] in a line: Cellular Toxicity (caspase-3) Hek293 (AID 664).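 Note: cells exposed to compound for 16 h at 37 °C before readout.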 The note with it: HEK293 caspase-3 activation, DMSO = 0%, 100 µM tamoxifen = 100%; at 92.2 µM (top of the series). The procedure, abridged: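 qHTS, HEK293 (human embryonic kidney), 16 h cpd exposure in complete medium. Caspase-3/7 activation = luminescence increase; normalized to DMSO/100 uM tamoxifen; Hill-fit AC50.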

Sequence of Peroxisome proliferator-activated receptor delta (Homo sapiens) (Q03181 whole entry, looked up): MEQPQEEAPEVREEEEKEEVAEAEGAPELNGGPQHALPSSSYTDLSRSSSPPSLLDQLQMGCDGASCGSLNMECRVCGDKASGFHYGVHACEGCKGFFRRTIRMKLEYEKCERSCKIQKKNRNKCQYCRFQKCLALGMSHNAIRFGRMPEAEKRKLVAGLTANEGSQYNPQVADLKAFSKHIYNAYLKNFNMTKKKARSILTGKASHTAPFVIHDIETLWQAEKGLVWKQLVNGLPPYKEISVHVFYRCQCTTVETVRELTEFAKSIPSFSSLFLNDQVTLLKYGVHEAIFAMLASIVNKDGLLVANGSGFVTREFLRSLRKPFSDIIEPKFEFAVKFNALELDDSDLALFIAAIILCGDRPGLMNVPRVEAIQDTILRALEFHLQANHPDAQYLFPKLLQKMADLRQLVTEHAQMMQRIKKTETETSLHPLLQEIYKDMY
Sequence of Glucocorticoid receptor (Homo sapiens) (P04150 whole entry, looked up): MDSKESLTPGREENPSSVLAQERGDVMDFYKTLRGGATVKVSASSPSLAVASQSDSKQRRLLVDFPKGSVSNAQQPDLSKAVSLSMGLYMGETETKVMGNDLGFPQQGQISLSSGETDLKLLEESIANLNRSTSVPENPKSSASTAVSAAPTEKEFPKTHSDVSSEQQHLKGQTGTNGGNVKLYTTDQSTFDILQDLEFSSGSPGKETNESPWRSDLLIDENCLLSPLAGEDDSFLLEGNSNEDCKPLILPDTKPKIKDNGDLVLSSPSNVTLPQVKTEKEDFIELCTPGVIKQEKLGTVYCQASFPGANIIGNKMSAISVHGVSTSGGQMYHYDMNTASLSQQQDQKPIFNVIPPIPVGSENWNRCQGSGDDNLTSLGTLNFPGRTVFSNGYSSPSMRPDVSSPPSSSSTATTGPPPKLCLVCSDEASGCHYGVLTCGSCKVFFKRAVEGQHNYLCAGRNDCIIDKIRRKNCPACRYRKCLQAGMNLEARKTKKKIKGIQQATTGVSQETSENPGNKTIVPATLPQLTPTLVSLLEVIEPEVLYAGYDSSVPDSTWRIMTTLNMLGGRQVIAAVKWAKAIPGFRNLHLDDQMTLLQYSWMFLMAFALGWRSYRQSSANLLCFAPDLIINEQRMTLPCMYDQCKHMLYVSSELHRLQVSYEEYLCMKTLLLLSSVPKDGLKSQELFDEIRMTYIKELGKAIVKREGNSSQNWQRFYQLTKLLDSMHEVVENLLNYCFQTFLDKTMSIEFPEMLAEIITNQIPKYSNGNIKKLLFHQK
Sequence of Estrogen receptor (Homo sapiens) (P03372 whole entry, looked up): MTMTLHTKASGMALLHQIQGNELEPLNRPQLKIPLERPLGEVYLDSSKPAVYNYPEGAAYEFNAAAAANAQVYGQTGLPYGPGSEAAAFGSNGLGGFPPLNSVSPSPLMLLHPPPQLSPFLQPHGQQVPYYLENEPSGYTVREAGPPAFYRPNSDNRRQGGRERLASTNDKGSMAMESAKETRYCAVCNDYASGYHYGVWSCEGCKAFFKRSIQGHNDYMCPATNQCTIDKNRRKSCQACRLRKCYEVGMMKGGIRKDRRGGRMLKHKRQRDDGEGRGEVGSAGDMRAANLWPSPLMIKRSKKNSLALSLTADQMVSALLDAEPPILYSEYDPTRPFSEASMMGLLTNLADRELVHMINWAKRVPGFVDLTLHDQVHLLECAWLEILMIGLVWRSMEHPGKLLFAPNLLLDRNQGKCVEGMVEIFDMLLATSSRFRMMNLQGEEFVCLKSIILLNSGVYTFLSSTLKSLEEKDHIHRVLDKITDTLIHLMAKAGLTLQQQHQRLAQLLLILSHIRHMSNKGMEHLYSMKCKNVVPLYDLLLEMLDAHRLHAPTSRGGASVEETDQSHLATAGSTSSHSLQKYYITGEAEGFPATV

On to `C=C1CC[C@H](O)C/C1=C/C=C1\CCC[C@]2(C)[C@@H]([C@H](C)CCCC(C)C)CC[C@@H]12`, for which the Potency result in assay [1] is “inactive”. Further, the Potency is 50.1 µM (active) in assay [2]; 39.8 µM (active) in assay [3]; 50.1 µM (active) in assay [4]; 50.1 µM (active) in [5]; 50.1 µM (active) in assay [6]; 50.1 µM (active) in assay [7]. Besides, the figures for the Potency in assay [8] and in assay [9] were 50.1 µM (active) and 44.7 µM (active), respectively.
On to `c1ccc2c(c1)ccc1ccccc12`, for which the Potency result in assay [2], in assay [4], in [11], in assay [6], in assay [7] and in [8] was “inactive” each time. Further, the Potency result in [13], in [14] and in assay [18] was “inactive” each time. Also, the call in assay [10], in [12], in assay [16] and in assay [17] was inactive. For the same molecule, the max response was -5.89% in [15]; 2.85% (inactive) and -2.95% (inactive) in assay [9].
Take `Nc1cc(C(=O)O)c(O)c(S(=O)(=O)O)c1`: the Potency result in [11], in assay [5], in assay [7], in assay [8] and in assay [14] was “inactive” each time. Further, the max response in assay [9] was -1.32% (inactive).
As for `CCN(CC)c1ccc2c(C)cc(=O)oc2c1`, the caspase-3 activation in assay [19] was 0.453% (inactive). The Potency result in assay [11], in assay [5], in assay [6], in assay [7], in assay [8] and in assay [18] was “inactive” each time. The call in [12] was inactive.
In the case of `Oc1cc(Cl)cc(Cl)c1Cl`, the Potency entry in assay [1], in assay [2], in [4], in [11] and in [13] was “inactive” in each case. For the same molecule, in assay [19], the caspase-3 activation is -0.269% (inactive). Also, the outcome in assay [10] and in [12] was inactive. Moreover, the max response in assay [9] was -4.35% (inactive).
Turning to `c1ccc(Nc2cccc3ccccc23)cc1`, the caspase-3 activation in [19] is 4.83% (inactive). The Potency entry in assay [2], in [3], in assay [5], in [6] and in assay [7] was “inactive” throughout. Further, the max response in assay [15] was 27.2% and -10.4%. For the same molecule, the result in assay [16] was inactive.
Turning to `NC(=O)Nc1nc2ccccc2[nH]1`, the Potency entry in [1], in [2], in [3], in [11], in [6] and in assay [7] was “inactive” in each case. Besides, in assay [13], the Potency entry was “inactive”. Besides, the caspase-3 activation in assay [19] was -0.34% (inactive). Besides, the outcome in assay [10], in [12] and in assay [16] was inactive. For the same molecule, the max response in [15] was -10.2%; in [9] it was -5.65% (inactive).
For `Nc1ccc(N)c(Cl)c1`, the Potency entry in assay [1], in assay [2], in [4], in [11], in assay [5] and in assay [7] was “inactive” in each case. Moreover, the Potency entry in assay [13] was “inactive”. In addition, the caspase-3 activation in [19] is 4.53% (inactive). In addition, in assay [15], the max response was -6.58%. Further, the molecule was called inactive in assay [16].
Consider `Cc1c(C(=O)O)c(O)cc2c1C(=O)c1c(O)c([C@H]3O[C@H](CO)[C@@H](O)[C@H](O)[C@H]3O)c(O)c(O)c1C2=O`, for which the caspase-3 activation in assay [19] is -3.17% (inactive). Moreover, the molecule was classed as inactive in assay [10], in [12] and in [16]. Besides, the Potency result in assay [7], in [13] and in assay [14] was “inactive” in each case. Also, the max response in assay [15] was 28.9%.
With `O=C1OC(=O)c2ccccc21`, the Potency entry in assay [1], in assay [11], in assay [5], in assay [6], in assay [7] and in assay [13] was “inactive” each time. Moreover, the Potency entry in assay [14] is “inactive”. For the same molecule, the molecule was called inactive in assay [12], in [16] and in [17]. Besides, the max response in assay [15] was -31.3%.
For the molecule `CC(/C=C/C=C(C)/C=C/C(=O)O)=C\C=C\C=C(C)\C=C\C=C(C)\C=C\C(=O)O`, the Potency entry in [1], in [4], in assay [11], in assay [5], in [7] and in assay [13] was “inactive” in each case. The Potency result in assay [14] is “inactive”. Moreover, the caspase-3 activation in [19] is -7.2% (inactive). The outcome in assay [12] was inactive. Also, the max response in assay [9] was -0.748% (inactive).
Regarding `C=CC(=O)CC`, the Potency result in [1], in [4], in assay [11], in assay [6], in assay [7] and in assay [8] was “inactive” each time. In addition, the caspase-3 activation in assay [19] is 0.103% (inactive). Besides, in [17], the molecule was classed as inactive. The max response in [9] was -3.35% (inactive).
